Source: PubChem BioAssay AID623868 (Vanderbilt High Throughput Screening Facility, 2012)
Among all 2,100 compounds or so, about 760 (36%) were called active.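 The calls were made as follows: active = thallium-flux fluorescence traces judged by eye to show enhanced or reduced glutamate response, manual score 1 or -1, so both directions (some results past the limit were not filed as active); inactive = the rest, including fluorescent or raised-baseline compounds.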 A selection follows.

Test: non-GIRK thallium flux modulation in mGlu8 cells, confirmation, counter-screen for GIRK activator project, cell-based, HEK-293 rmGlu8, no GIRK (AID 623868);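 also: extra codes mark interference with 3 for fluorescent and 4 for baseline rise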
Conditions: thallium flux fluorescence, at 10 µM, actives lie on both sides, codes: 1 enhancer, -1 blocker, 0 none, thallium stimulus containing EC20 glutamate

| SMILES | manual score |
| --- | --- |
| c1ccc2c(NC3CCCC3)nnc(NC3CCCC3)c2c1 | 0 (inactive) |
| CC(C)(C)C(=O)Nc1nc2c(s1)COc1ccccc1-2 | -0.5 (inactive) |
| O=C(c1ccc2c(=O)n(C3CCCC3)c(=S)[nH]c2c1)N1CCc2ccccc21 | 0 (inactive) |
| CCOC(=O)C(CCCCOc1cccc(CC)c1)C(=O)OCC | 0 (inactive) |
| Cc1ccccc1C(=O)N/N=C/c1ccc([N+](=O)[O-])s1 | 0 (inactive) |
| COc1ccc(NC(=S)SC)cc1OC | 0 (inactive) |
| Cc1nnc(NC(=O)CCSc2ccccc2)s1 | 0 (inactive) |
| Cn1c(=O)cc(OCCCC(=O)NCc2ccc3c(c2)OCO3)c2ccccc21 | 0 (inactive) |
| CCc1ccc(/C=c2\s/c(=C\C(=O)C(C)(C)C)[nH]c2=O)cc1 | 0 (inactive) |
| CCCn1c(=N)n(CC(O)COc2cccc(C)c2)c2ccccc21 (stereo unspecified) | 0 (inactive) |
| CC(=O)Oc1ccc(N(C(C)=O)S(=O)(=O)c2cccs2)c2ccccc12 | 0 (inactive) |
| O=C(Nc1ccc2[nH]c(=S)sc2c1)c1ccccc1 | 1 (active) |
| CCCCCCN1C2=NCCN2c2ccccc21 | 0 (inactive) |
| O=c1c2ccccc2[nH]c(=S)n1CCCN1CCN(C2CCCCC2)CC1 | 1 (active) |
| Cc1cccc(OCC(=O)Nc2ccccc2N2CCN(C(=O)C(C)C)CC2)c1C | -1 (active) |
| CCOC(=O)C(C)Oc1ccc2c(CC)cc(=O)oc2c1C (stereo unspecified) | -0.5 (inactive) |
| Fc1cccc2sc(Nc3nc4cc5c(cc4s3)OCO5)nc12 | 0 (inactive) |
| CC(C)(C)CC(C)(C)NCC(O)COc1c(F)cc(Br)cc1F (stereo unspecified) | 4 (inactive) |
| Cc1ccc2cccc(S(=O)(=O)N3CCN(c4ccccc4F)CC3)c2n1 | 0 (inactive) |
| CCOC(=O)c1c(C)c(C(=O)N2CCc3ccccc3C2)c(C)n1CC | 0 (inactive) |
| O=C(Nc1nnc(-c2ccco2)o1)c1ccc2ccccc2c1 | 1 (active) |
| CCN(CC)C(=O)COc1ccc2oc(C)c(C(=O)OC)c2c1 | 0 (inactive) |

| SMILES | manual score |
| --- | --- |
| Cc1ccc(C(=O)NNC(=S)NC(=O)COc2ccccc2)cc1 | 1 (active) |
| CCOC(=O)c1sc2ncnc(NCc3ccco3)c2c1C | 1 (active) |
| O=C(NC(=S)Nc1cccc(Cl)c1N1CCCC1)c1ccc(-c2cccc([N+](=O)[O-])c2)o1 | 0 (inactive) |
| O=C(N/N=C1\CCCc2ccccc21)c1ccc([N+](=O)[O-])cc1 | 1 (active) |
| CC1(C)Cc2ccccc2-c2nnc(SCC(=O)Nc3nc4ccccc4s3)n21 | 0 (inactive) |
| CC(Nc1nc(N2CCCC2)nc2ccccc12)c1ccccc1 (stereo unspecified) | 0 (inactive) |
| FC(F)(F)c1cccc(NC(=S)NC2CCCC2)c1 | 0 (inactive) |
| CCCSc1nnc(Nc2ccccc2C)s1 | 0 (inactive) |
| CCOC(=O)CSc1nc(C)c2cc(OC)ccc2n1 | 0 (inactive) |
| COc1ccc2[nH]c(C)c(C(=O)CN3CC(C)OC(C)C3)c2c1 (stereo unspecified) | 0 (inactive) |
| Cn1c(CNc2nc3ccccc3n2CCN2CCCCC2)nc2ccccc21 | 0 (inactive) |
| NC1=NC2(CCCCC2)n2c(nc3ccccc32)N1 | 0 (inactive) |
| CCOc1cc(N2CCOCC2)c(OCC)cc1NC(=O)COC(=O)CCc1c[nH]c2ccccc12 | 0 (inactive) |
| Fc1cccc2sc(Nc3nnc(-c4ccco4)o3)nc12 | 1 (active) |
| Cc1ccc(/C(O)=C2\C(=O)C(=O)N(c3cc(C)on3)C2c2cccc(Br)c2)cc1 (stereo unspecified) | -1 (active) |
| O=C(C1CCN(S(=O)(=O)c2cccc3cccnc23)CC1)N1CC=C(c2ccccc2)CC1 | -1 (active) |
| CCOC(=O)N1CCN(c2ccc3nnnn3n2)CC1 | 0 (inactive) |
| Cc1cccc(OCCn2c(=S)[nH]c3ccccc32)c1 | 0 (inactive) |
| CNC(=O)c1ccc2nc(NC(C)=O)sc2c1 | 0 (inactive) |
| Cc1ccc(N=C2CCCN2Cc2ccccc2)c(C#N)c1 | -1 (active) |
| CCOC(=O)C1CCN(C(=O)CN(c2ccc(Cl)c(C(F)(F)F)c2)S(C)(=O)=O)CC1 | -1 (active) |
| COc1ccccc1NC(=S)NCCc1ccc(Cl)cc1 | 0 (inactive) |

| SMILES | manual score |
| --- | --- |
| CCCCOc1ccc(C(=O)NNC(=S)NC(=O)CC)cc1 | 1 (active) |
| COc1ccc(C(=O)NC(=S)NC(C)C)cc1Br | 0.5 (inactive) |
| O=c1cc(Cn2ccnc2)c2cc3c(cc2o1)CCC3 | 0 (inactive) |
| O=C(Nn1c(C2CCCCC2)nc2ccccc2c1=O)c1ccc([N+](=O)[O-])cc1Cl | 0 (inactive) |
| O=[N+]([O-])c1ccc(/C=N/NC(=S)Nc2ccccc2F)o1 | 1 (active) |
| COC(=O)c1ccc2c(=O)n(CC3CCCO3)c(=S)[nH]c2c1 (stereo unspecified) | 1 (active) |
| Oc1c(Cl)cc(Cl)c2c1NCCC2 | 0 (inactive) |
| CN1C2C=C3C(C#N)=C(N)C(C#N)(C#N)[C@@H](c4ccsc4)[C@@H]3C1CC2 (stereo partly specified) | 0 (inactive) |
| O=C(CSCCO)Nc1ccccc1 | 0 (inactive) |
| CCCn1cc(NC(=O)c2cc(-c3ccccc3)on2)cn1 | 1 (active) |
| CCOc1ccccc1N1CCN(C(=S)NC(=O)C23CC4CC(CC(C4)C2)C3)CC1 | 0.5 (inactive) |
| COc1ccc(OC)c(C2C(C(=O)c3cccs3)=C(O)C(=O)N2c2cc(C)on2)c1 (stereo unspecified) | -1 (active) |
| CCCCN(C)C1=Nc2cccc3cccc1c23 | 0 (inactive) |
| CC(C)OC(=O)CC12CN3CN(C1)CC(CC(=O)OC(C)C)(C3)C2=O | 0 (inactive) |
| CCCCN(CCCC)C(=S)NC(=O)C(C)(C)C | 1 (active) |
| N[C@@H](Cc1ccccc1)c1nnc(SCc2ccccc2F)o1 | 0 (inactive) |
| CCN(CC)CC(O)COCCC12CC3CC(CC(C3)C1)C2 (stereo unspecified) | 0 (inactive) |
| O=C(Nc1nnc(-c2cccs2)o1)c1cccc(C(F)(F)F)c1 | 1 (active) |
| CCn1c(SCc2nc(-c3ccccc3)no2)nc2ccccc21 | 0 (inactive) |
| CCCCN(C)C1=CC2=CC(=C(C#N)C#N)CCC2CC1 (stereo unspecified) | 3 (inactive) |
| COc1ccc(OC)c(C(=O)c2coc3ccc(O)c(CN4CCOCC4)c23)c1 | 0 (inactive) |
| CC(=O)Nc1nnc(C)s1 | 0 (inactive) |

| SMILES | manual score |
| --- | --- |
| CC(C)(C)NC(=O)C(=O)NNC(=O)COc1ccc(Br)cc1 | 1 (active) |
| O=C(Cn1nc(Cc2ccncc2)c2ccccc2c1=O)N1CCN(C(=O)c2ccco2)CC1 | 0 (inactive) |
| COC(=O)CSc1nc2ncccc2[nH]1 | 0 (inactive) |
| O=C(COc1ccc(Cl)cc1Cl)NNC(=S)Nc1ccc(F)cc1 | 1 (active) |
| O=C(Nc1ccc(SC(F)F)cc1)C12CCC(CC1)C2 | 0 (inactive) |
| O=C(NC(=Nc1ccccc1)N1CCOCC1)Nc1ccccc1 | 0 (inactive) |
| Cc1c(C(=O)O)c(=S)sn1CCOc1ccccc1 | -1 (active) |
| O=C1CC(c2ccncc2)c2cc3c(cc2N1)OCCO3 (stereo unspecified) | 0 (inactive) |
| O=C(CSc1nnc(-c2c[nH]c3ccccc23)n1-c1ccc(F)cc1)NCc1ccco1 | -1 (active) |
| CCc1c(C)sc(NC(=O)CCc2ccc(OC)cc2)c1C(N)=O | 0 (inactive) |
| O=c1c2c(nc3c(-c4ccc(Cl)cc4)c[nH]n13)CCCC2 | 1 (active) |
| CCCCn1nc(C(=O)N2CCc3ccccc32)c2ccccc2c1=O | 0 (inactive) |
| CC(C)c1nc(N2CCN(C(=O)c3ccccc3)CC2)c(C#N)c2c1COC(C)(C)C2 | 0 (inactive) |
| Cc1ccc(Cl)cc1NC(=S)NCc1cccn1C | 0 (inactive) |
| CN(CCNC(=O)c1cc2c(=O)n(C)c3ccccc3c2n1C)Cc1ccccc1 | 0 (inactive) |
| O=C(N/C(=N\O)c1ccccc1)Nc1ccc(Cl)cc1 | 0 (inactive) |
| S=C(N/N=C/c1ccc(Cl)cc1)N1CCOCC1 | 1 (active) |
| CC(C)CCn1c(S(=O)(=O)O)nc2ccccc21 | 0 (inactive) |
| CCC1CCCCN1CCCn1c(=S)[nH]c2ccccc2c1=O (stereo unspecified) | 1 (active) |
| Fc1ccc(NC(=S)N/N=C/c2cccc(Br)c2)c(F)c1 | 1 (active) |
| O=C(CCSCc1cccc(Cl)c1)NCCc1ccc(Cl)cc1 | 0 (inactive) |
| CC(=O)c1c(C(C)=O)c(C)n(-c2nc(-c3cccs3)c(C)s2)c1C | 0 (inactive) |

| SMILES | manual score |
| --- | --- |
| CCOC(=O)c1ccc(NC(=S)NC(=O)COc2ccccc2)cc1 | 0 (inactive) |
| CCOc1ccc(NC(=O)CCC(=O)c2ccc(-c3ccccc3)cc2)cc1 | 0 (inactive) |
| Cc1ccc(NC(=O)COC(=O)CCC(=O)c2ccc(Cl)cc2)cc1S(=O)(=O)N(C)C | 0 (inactive) |
| CCCCCn1c(NCc2ccco2)nc2ccccc21 | 0 (inactive) |
| CCOC(=O)C(CC)Sc1nnc(COc2ccc(C)cc2)n1-c1ccccc1 (stereo unspecified) | 3 (inactive) |
| COc1ccc(C(=O)NC(=S)NCCO)cc1Br | 1 (active) |
| Cc1cccc(OCC(=O)NC(=S)N2CCCc3ccccc32)c1 | 1 (active) |
| O=C(c1ccccc1)N1CCCc2ccccc21 | 0 (inactive) |
| COc1ccccc1-n1cnnc1SCC(=O)c1cc(C)n(Cc2cccs2)c1C | 0 (inactive) |
| O=S(=O)(Nc1nc(-c2sccc2Cl)cs1)c1cc(Cl)ccc1Cl | 0 (inactive) |
| O=c1c2ccc(Cl)cc2[nH]c(=S)n1CCC1=CCCCC1 | 1 (active) |
| CN(C)c1nc2n(c(=O)n1)C(C#N)CS2 (stereo unspecified) | 0 (inactive) |
| CCOC(=O)c1c(-c2ccc(C)o2)csc1NC(=S)NC(=O)c1cccs1 | 0 (inactive) |
| CC1CCN(c2ccc(NC(=S)NC(=O)c3ccco3)cc2)CC1 | 1 (active) |
| COC(=O)c1ccccc1NC(=S)NC(=O)COc1ccccc1 | 1 (active) |
| CCn1c(NC(=S)Nc2ccccc2)nc2ccccc21 | 1 (active) |
| Cc1ccc2nsnc2c1NC(=S)NC(=O)c1ccco1 | 1 (active) |
| CCCCNC(=S)N=Nc1c(O)n(Cc2ccccc2)c2ccccc12 | 1 (active) |
